Inconclusive results are not listed. Activity calls are given as the source filed them. The call rests on the fitted dose curve; in most records, active means well fitted inhibition curve with a large enough effect; inconclusive means small, poorly fitted or top-dose-only effect; inactive means no such curve, though single readings can be large or run the other way.

This assay is described as follows: qHTS Assay for Lipid Storage Modulators: Differentiation Assay against Probe and Analogs. Particulars: 3T3-L1 adipocyte differentiation, BODIPY lipid imaging, 8 d; series mostly up to 20 µM. The source says: Storing lipids as a reservoir for energy or the anabolism of elementary metabolites is a common feature of probably all cells and is conserved from bacteria to humans. The universal cellular lipid storage organelle is the so-called lipid storage droplet (LD). Although ubiquitous, LDs share a simple structure composed of a hydrophobic core that harbors the storage lipids, which is shielded by a droplet-specific phospholipid monolayer to which proteins are attached. The current model of LD biogenesis involves an incorporation of the lipid core into the membrane leaflets of the endoplasmic reticulum (ER) followed by a subsequent budding-like maturation of a LD, which ultimately pinches off. Once released, LD volume can increase by localized lipogenesis or fusion of existing droplets. Storage lipids are re-mobilized enzymatically by lipase activity. Lipase regulation in the adipocyte is heavily studied and involves multiple components including catecholamine signaling, the LD-associated proteins Perilipin and comparative gene identification-58 (CGI-58) and at least two lipases named hormone sensitive lipase (HSL) and adipocyte triglyceride lipase (ATGL). LD regulation outside of the adipocyte is poorly understood and only few components are known. However, there is an urgent need to learn more about ectopic fat depots as mislocalized storage of lipids, for example in the liver or muscle, is an eminent health problem associated with insulin resistance or the metabolic syndrome. We developed a laser-scanning cytometer assay to enable 1,536-well screening and combined the results of the small molecules screen with an RNAi database based on lipid storage. […] NIH Chemical Genomics Center [NCGC] MLPCN Grant: MH085686 Assay Submitter (PI): Mathias Beller, Max-Planck-Institut fur Biophysikalische Chemie
3T3L1 cells were obtained from ATCC (CL-173). Pre-adipocyte medium (PM-1), differentiation medium (DM-2) and after adipocyte medium (AM-1) were purchased from Zen-Bio (# PM-1-L1, DM-2-L1, AM-1-L1). 200 uL of PM-1containing 3,000 cells was dispensed into each well of a 96-well plate (Corning, #3340), and the assay plates were incubated at 37 °C, 95% humidity and 5% CO2 for 3-5 days. The differentiation of pre-adipocyte to adipocyte was induced by removing the pre-adipocyte medium and replacing with 200 uL of differentiation medium. 1 uL of compounds at different concentrations dissolved in differentiation medium were added to the assay plates, along with medium exchange for differentiation to test their effects on adipocyte differentiation. The final DMSO concentration was 0.5%.Triacsin C (Sigma-Aldrich T-4540), an inhibitor of long-chain fatty acyl CoA synthetase that blocks synthesis of triglycerides, was used as a positive control for lipid under-storage. After 3 days, differentiation medium was replaced with adipocyte maintenance medium and assay plates were incubated for 5 days. Aspirated the medium, then Cells were fixed using 4% of paraformaldehyde in PBS for 30 minutes at room temperature, washed 3 times with PBS buffer. Finally, the cells were stained using 200 uL of PBS containing BODIPY lipid dye 493/530 (1:2000 dilution, Molecular Probes), Hoechst 33342 (1:1000 dilution, Life Technologies, #H3570) and CellMask deep red dye (1:10,000 dilution, Life Technologies, #H32721) with Washer dispenser EL406(Biotek). Images were acquired using InCell 2000 (GE), number of cells, number of lipids, size of lipids and cells were analysis using GE Investigator software.
(qHTS replaces the single test concentration by a dilution series.)
Take `O=C(NC1CCCc2c1cnn2-c1cccc(O)c1)c1ccccn1` (stereo not given): the Potency was 3.16 µM (active).

Regarding `CCn1c(C(=O)NCCc2ccc(OC)cc2)cc2sccc21`, the Potency was 12.6 µM (active).

As to `CCOc1cc(CCNC(=O)c2cc3sccc3n2Cc2ccccc2)cc(F)c1OCC`, the Potency is 2.82 µM (active).

For the molecule `CCOc1ccc(CCNC(=O)c2cc3sccc3n2CCN2CCOCC2)cc1OCC`, the Potency entry is “inactive”.

As for `CCOc1cc(F)c(CCNC(=O)c2cc3sccc3n2Cc2ccccc2)cc1OCC`, the Potency result was “inactive”.

In the case of `CCOC(=O)C1CCN(C(=O)C2(NC(=O)Nc3ccccc3Cl)CCC2)CC1`, the Potency is 2.82 µM (active).

As to `CC(C)Oc1ccc(CCNC(=O)c2cc3sccc3n2Cc2ccccc2)cc1OC(C)C`, the Potency is 3.98 µM (active).

For the molecule `CCOc1ccc(CCNC(=O)c2ccnn2Cc2cccc(C)c2)cc1OCC`, the Potency was 2.82 µM (active).

For the molecule `CCOC(=O)C1CCN(C(=O)C(C)(C)NC(=O)Nc2ccc(-c3ccccc3)cc2)CC1`, the Potency is 1.12 µM (active).

Turning to `CCOc1ccc(CCNC(=O)c2ccc3ccccc3n2)cc1OCC`, the Potency result is “inactive”.

The values above are taken from PubChem BioAssay AID652183 (National Center for Advancing Translational Sciences (NCATS), 2013).
